The values below come from PubChem BioAssay (Tox21).

Results filed as inconclusive are left out. Activity calls are given as the source filed them. Unless noted, calls follow the shape of the dose curve; as a rule, active = well fitted curve in the direction sought with a large enough effect in the repeat runs; inconclusive = weak or mixed curves; inactive = no such curve, though single readings can be large; an effect the other way counts as inactive or inconclusive.

Assay [1] is described as follows: qHTS assay to identify small molecule antagonists of the thyroid receptor (TR) signaling pathway - cell viability counter screen (AID 743064). Also: nearly all actives have a fitted effect of over 50% in size. The essentials:
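In-well cytotoxicity read by CellTiter-Fluor (30 min, 37 C) following 23.5 h exposure of GH3 cells bearing a TRE-luciferase sensor. Compounds were added alongside 1 nM (final) T3 to drive TR transactivation.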
Background: In qHTS, concentration-response curves come from the screen itself.

A short description of assay [2]: qHTS assay to identify small molecule antagonists of the thyroid receptor (TR) signaling pathway (AID 743065). Also: series mostly up to about 70 µM; nearly all actives have a fitted effect of over 55% in size. The essentials:
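Antagonism measured as loss of luciferase signal in GH3 cells stably carrying a TRE-luciferase reporter, co-treated with compound and T3 (1 nM final) for 23.5 h at 37 C. Viability was read in the same well by CellTiter-Fluor.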

For assay [3], the system named is thyroid hormone receptor (rat, GH3 cells). The assay is described as follows: qHTS assay to identify small molecule agonists of the thyroid receptor (TR) signaling pathway (AID 743066; calls by dose curve).
The target in assay [4] is Estrogen receptor (Homo sapiens) (UniProt P03372). The assay is described as follows: qHTS assay to identify small molecule antagonists of the estrogen receptor alpha (ER-alpha) signaling pathway (AID 743069; active = well fitted curve in the direction sought with a large enough effect in the signal ratio in the repeat runs, not every such curve was filed as active; the % refers to the signal ratio). The procedure, abridged: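 ER-alpha-UAS-bla GripTite HEK293 line; 2% charcoal-stripped FBS overnight; plated, 4 hr 37C/5% CO2; cpd in DMSO + 17beta-estradiol, 18 hr 37C; LiveBLAzer B/G FRET substrate 2 hr RT; fluorescence intensity.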
Sequence of Estrogen receptor (Homo sapiens) (P03372 whole entry, looked up): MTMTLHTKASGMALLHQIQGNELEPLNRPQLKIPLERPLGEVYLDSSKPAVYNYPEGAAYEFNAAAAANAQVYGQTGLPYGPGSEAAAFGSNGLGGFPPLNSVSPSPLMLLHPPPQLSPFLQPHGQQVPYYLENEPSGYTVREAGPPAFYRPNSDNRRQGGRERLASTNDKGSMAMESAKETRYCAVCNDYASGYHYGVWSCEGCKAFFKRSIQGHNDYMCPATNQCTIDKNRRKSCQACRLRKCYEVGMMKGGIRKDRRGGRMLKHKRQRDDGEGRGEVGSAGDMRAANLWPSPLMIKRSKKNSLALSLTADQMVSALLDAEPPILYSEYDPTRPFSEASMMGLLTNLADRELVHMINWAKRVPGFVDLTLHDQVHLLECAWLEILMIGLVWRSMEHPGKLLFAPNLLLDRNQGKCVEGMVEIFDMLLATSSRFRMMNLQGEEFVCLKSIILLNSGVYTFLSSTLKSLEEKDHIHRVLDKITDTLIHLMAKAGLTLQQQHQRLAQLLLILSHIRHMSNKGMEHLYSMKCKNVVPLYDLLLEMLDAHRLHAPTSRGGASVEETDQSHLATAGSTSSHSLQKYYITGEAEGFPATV

Assay [5] is described as follows: qHTS assay to identify small molecule antagonists of the estrogen receptor alpha (ER-alpha) signaling pathway - cell viability counter screen (AID 743074; calls by dose curve;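 also: HEK293 cells carrying ER-alpha-UAS-bla reporter stimulated with 17beta-estradiol; nearly all actives have a fitted effect of over 45% in size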).
For assay [6], the target named is Estrogen receptor (Homo sapiens) (UniProt P03372). Nature of the assay: qHTS assay to identify small molecule agonists of the estrogen receptor alpha (ER-alpha) signaling pathway (AID 743075; calls by dose curve;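 also: HEK293 GripTite cells with ER-alpha and UAS-driven beta-lactamase reporter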).
The target is the same in assay [7]. The assay is described as follows: qHTS assay to identify small molecule agonists of the estrogen receptor alpha (ER-alpha) signaling pathway using the BG1 cell line (AID 743079). Also: nearly all actives have a fitted effect of over 20% in size. Also: potency is read from the fitted curve at half-maximal effect.
The nature of assay [8]: qHTS assay to identify small molecule antagonists of the estrogen receptor alpha (ER-alpha) signaling pathway using the BG1 cell line (AID 743080; calls by dose curve;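 also: BG1 cells stimulated with 17beta-estradiol alongside compound; series mostly up to about 70 µM; nearly all actives have a fitted effect of over 25% in size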). The essentials:
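BG1Luc4E2, endogenous ER-alpha, 4xERE-luc; 5 d charcoal-stripped FBS, phenol red free; 24 h plating; cpd + 17beta-estradiol 21.5 h, 37 C/5% CO2; CellTiter-Fluor viability 30 min, then ONE-Glo luciferase 30 min RT.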

Assay [9] can be described thus: qHTS assay to identify small molecule antagonists of the estrogen receptor alpha (ER-alpha) signaling pathway using the BG1 cell line - cell viability counter screen (AID 743081).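 Also: compound given together with 17beta-estradiol as the ER stimulus; series mostly up to about 70 µM; nearly all actives have a fitted effect of over 45% in size.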
The target of assay [10] is Aromatase (Homo sapiens) (UniProt P11511). Nature of the assay: qHTS assay to identify aromatase inhibitors (AID 743083). Also: series mostly up to about 70 µM; nearly all actives have a fitted effect of over 55% in size.
Sequence of Aromatase (Homo sapiens) (P11511 whole entry, looked up): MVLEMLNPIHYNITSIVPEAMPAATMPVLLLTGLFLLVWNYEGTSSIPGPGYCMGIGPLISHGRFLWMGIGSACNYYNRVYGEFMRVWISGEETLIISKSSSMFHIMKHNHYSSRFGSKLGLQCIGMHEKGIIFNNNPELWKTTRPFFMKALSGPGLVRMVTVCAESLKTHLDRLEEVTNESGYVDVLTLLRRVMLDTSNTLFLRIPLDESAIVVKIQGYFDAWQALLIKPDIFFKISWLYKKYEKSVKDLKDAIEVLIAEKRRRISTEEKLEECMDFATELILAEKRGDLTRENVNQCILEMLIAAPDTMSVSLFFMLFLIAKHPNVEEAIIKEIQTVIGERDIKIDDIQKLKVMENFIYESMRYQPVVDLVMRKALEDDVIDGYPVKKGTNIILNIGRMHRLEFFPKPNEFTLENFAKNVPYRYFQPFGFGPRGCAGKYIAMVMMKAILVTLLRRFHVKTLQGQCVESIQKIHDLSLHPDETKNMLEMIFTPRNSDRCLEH
Assay [11] in a line: qHTS assay to identify aromatase inhibitors - cell viability counter screen (AID 743084).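 Also: cells stimulated with testosterone during compound exposure; nearly all actives have a fitted effect of over 55% in size.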
For assay [12], the target named is Aryl hydrocarbon receptor (Homo sapiens) (UniProt P35869). Nature of the assay: qHTS assay to identify small molecule that activate the aryl hydrocarbon receptor (AhR) signaling pathway (AID 743085).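 Also: HG2L7.5c1 human HepG2 liver cells with stably integrated DRE-driven firefly reporter; series mostly up to about 70 µM; nearly all actives have a fitted effect of over 15% in size.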 The essentials:
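Luminescence (ONE-Glo) from a dioxin-responsive-element luciferase reporter in HG2L7.5c1 HepG2 cells after 24 hr compound exposure at 37C; viability measured by CellTiter-Fluor fluorescence beforehand.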

Assay [13] can be described thus: qHTS assay to identify small molecule that activate the aryl hydrocarbon receptor (AhR) signaling pathway - cell viability counter screen (AID 743086). Also: series mostly up to about 70 µM; nearly all actives have a fitted effect of over 45% in size. The procedure, abridged: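 Cytotoxicity counter screen: CellTiter-Fluor signal (30 min, 37 C) in 4000 HepG2 cells/well carrying the DRE-luciferase reporter, following 24 h compound exposure at 37 C.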
Assay [14] deals with Peroxisome proliferator-activated receptor gamma (Homo sapiens) (UniProt P37231). Nature of the assay: qHTS assay to identify small molecule agonists of the peroxisome proliferator-activated receptor gamma (PPARg) signaling pathway (AID 743094; active = well fitted activation curve with a large enough effect in the signal ratio in the repeat runs, not every such curve was filed as active; the % refers to the signal ratio). The essentials: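 Compounds dissolved in DMSO were added to PPARg UAS-bla HEK293H cells for 17 h at 37C, and reporter expression was quantified by fluorescence intensity after 1 h with LiveBLAzer B/G FRET substrate.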
Sequence of Peroxisome proliferator-activated receptor gamma (Homo sapiens) (P37231 whole entry, looked up): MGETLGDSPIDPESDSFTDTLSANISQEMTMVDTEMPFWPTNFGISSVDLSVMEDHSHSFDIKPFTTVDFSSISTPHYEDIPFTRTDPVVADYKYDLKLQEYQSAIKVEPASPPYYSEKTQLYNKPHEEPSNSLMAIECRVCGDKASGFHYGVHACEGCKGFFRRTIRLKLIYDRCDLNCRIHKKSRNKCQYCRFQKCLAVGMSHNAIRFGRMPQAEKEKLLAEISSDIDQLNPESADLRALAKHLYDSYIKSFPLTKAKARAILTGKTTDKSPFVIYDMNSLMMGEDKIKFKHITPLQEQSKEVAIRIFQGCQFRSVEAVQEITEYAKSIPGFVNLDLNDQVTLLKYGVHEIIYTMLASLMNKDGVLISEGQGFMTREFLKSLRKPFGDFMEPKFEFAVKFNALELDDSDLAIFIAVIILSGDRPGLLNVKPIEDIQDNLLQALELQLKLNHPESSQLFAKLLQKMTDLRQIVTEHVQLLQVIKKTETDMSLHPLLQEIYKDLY

Assay [15] has the same target. The assay is described as follows: qHTS assay to identify small molecule antagonists of the peroxisome proliferator-activated receptor gamma (PPARg) signaling pathway (AID 743191; calls by dose curve; also: series mostly up to about 63 µM; nearly all actives have a fitted effect of over 30% in size). The procedure, abridged: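 Beta-lactamase reporter under UAS control in HEK293H PPARg-bla cells; compound treatment 17 h at 37C. Read-out: fluorescence intensity after 1 h room-temperature incubation with LiveBLAzer B/G FRET substrate.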

Assay [16] is described as follows: qHTS assay to identify small molecule antagonists of the peroxisome proliferator-activated receptor gamma (PPARg) signaling pathway - cell viability counter screen (AID 743194). Also: nearly all actives have a fitted effect of over 55% in size. The essentials: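 Viability was measured as CellTiter-Glo luminescence in GeneBLAzer PPARg UAS-bla HEK293H cells. These cells had been exposed 17 h at 37 C to compounds together with rosiglitazone at 50 nM final, with the beta-lactamase readout taken in the same wells.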

Assay [17] is described as follows: qHTS assay for small molecule agonists of the antioxidant response element (ARE) signaling pathway (AID 743202; active = well fitted activation curve with a large enough effect in the signal ratio in the repeat runs, not every such curve was filed as active; the % refers to the signal ratio). The essentials: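 Quantitative high-throughput format in HepG2 cells bearing an integrated ARE-beta-lactamase reporter. Compound exposure lasted 16 h at 37 C, and fluorescence was read 2 h after adding LiveBLAzer B/G substrate at room temperature.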

Assay [18] can be described thus: qHTS assay for small molecule agonists of the antioxidant response element (ARE) signaling pathway - cell viability counter screen (AID 743203; calls by dose curve; also: nearly all actives have a fitted effect of over 55% in size). The essentials: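 Following 16 hrs of compound treatment at 37C, HepG2 cells with an ARE-controlled beta-lactamase gene were lysed with CellTiter-Glo. Luminescence was read after 30 min at room temperature.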
The nature of assay [19]: qHTS assay for small molecule activators of the heat shock response signaling pathway - cell viability counter screen (AID 743209). Also: nearly all actives have a fitted effect of over 50% in size. The procedure, abridged: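 Readout: CellTiter-Glo luminescence, 30 min at room temperature. System: HSE-bla HeLa cells, 1500/well, plated overnight. Treatment: compounds in DMSO, 5 h at 37 C.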
A short description of assay [20]: qHTS assay for small molecule activators of the heat shock response signaling pathway (AID 743210; active = well fitted activation curve with a large enough effect in the signal ratio in the repeat runs, with a control signal flat, not every such curve was filed as active; the % refers to the signal ratio;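 also: HeLa cells with beta-lactamase reporter driven by heat shock elements; series mostly up to about 63 µM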). The procedure, abridged: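 HeLa HSE-bla cells, overnight plating; cpd in DMSO 5 h, 37 C; LiveBLAzer B/G FRET substrate 2.5 h RT; fluorescence intensity read.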

Sequence of Aryl hydrocarbon receptor (Homo sapiens) (P35869 whole entry, looked up): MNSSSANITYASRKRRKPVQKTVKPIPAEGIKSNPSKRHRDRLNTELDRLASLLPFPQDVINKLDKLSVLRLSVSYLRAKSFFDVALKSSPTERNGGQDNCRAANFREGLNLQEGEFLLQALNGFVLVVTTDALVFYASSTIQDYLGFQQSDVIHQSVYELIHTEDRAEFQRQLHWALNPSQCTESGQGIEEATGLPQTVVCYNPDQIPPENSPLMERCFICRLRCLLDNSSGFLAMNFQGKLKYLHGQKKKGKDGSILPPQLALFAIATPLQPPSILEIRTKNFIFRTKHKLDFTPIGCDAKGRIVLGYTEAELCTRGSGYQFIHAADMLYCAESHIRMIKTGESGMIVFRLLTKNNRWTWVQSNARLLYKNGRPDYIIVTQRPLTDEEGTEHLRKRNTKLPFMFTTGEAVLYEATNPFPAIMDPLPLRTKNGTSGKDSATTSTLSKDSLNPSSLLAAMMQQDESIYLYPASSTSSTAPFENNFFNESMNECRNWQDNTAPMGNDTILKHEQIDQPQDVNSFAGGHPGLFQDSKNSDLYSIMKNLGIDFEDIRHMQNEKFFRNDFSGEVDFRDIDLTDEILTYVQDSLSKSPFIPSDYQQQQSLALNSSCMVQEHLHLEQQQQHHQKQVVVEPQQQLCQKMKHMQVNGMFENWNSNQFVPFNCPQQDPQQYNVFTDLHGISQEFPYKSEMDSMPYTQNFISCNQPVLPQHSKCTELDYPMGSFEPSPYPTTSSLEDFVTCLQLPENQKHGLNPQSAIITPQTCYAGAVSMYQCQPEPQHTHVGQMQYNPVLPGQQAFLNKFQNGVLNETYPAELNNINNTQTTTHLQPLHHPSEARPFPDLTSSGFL

Consider `O=C(Oc1ccccc1)Oc1ccccc1`, for which the Potency entry in assay [1], in assay [2], in [4], in assay [5], in assay [6] and in assay [7] was “inactive” in each case. Moreover, the Potency entry in assay [8], in assay [9], in assay [10], in assay [11], in [12] and in [13] was “inactive” each time. For the same molecule, the Potency entry in [14], in assay [15], in assay [16], in assay [17], in assay [18] and in assay [19] was “inactive” throughout. The Potency result in assay [20] was “inactive”. Besides, in [3], the outcome was inactive.
Consider `O=C(/C=C/c1ccccc1)OC/C=C/c1ccccc1`, for which the Potency result in assay [1], in assay [2], in assay [4], in assay [5], in assay [6] and in assay [8] was “inactive” throughout. Moreover, the Potency entry in assay [9], in assay [10], in assay [11], in assay [12], in assay [13] and in assay [14] was “inactive” in each case. For the same molecule, the Potency entry in [15], in assay [16], in assay [18], in assay [19] and in assay [20] was “inactive” each time. Also, the outcome in assay [3] was inactive. Further, in [7], the Potency was 30.6 µM (active).
In the case of `CCCCCCOC(=O)C(C)CC` (stereo not given), the Potency entry in assay [1], in assay [2], in [4], in [5], in assay [6] and in assay [7] was “inactive” throughout. Moreover, the Potency result in [8], in assay [9], in assay [10], in assay [11], in assay [12] and in assay [13] was “inactive” each time. Also, the Potency result in assay [14], in [15], in assay [16], in assay [18], in [19] and in assay [20] was “inactive” throughout. The outcome in assay [3] was inactive.
Take `CCCC1CCC(=O)CC1`: the Potency entry in assay [1], in assay [2], in assay [4], in [5], in assay [6] and in [7] was “inactive” throughout. In addition, the Potency entry in assay [8], in [9], in assay [10], in [11], in [12] and in [13] was “inactive” each time. The Potency result in assay [14], in [15], in assay [17], in assay [18], in assay [19] and in [20] was “inactive” each time. Further, the molecule was classed as inactive in assay [3].
For the molecule `CCCCOC(=O)CO`, the Potency entry in assay [1], in [2], in assay [4], in [5], in assay [6] and in assay [7] was “inactive” each time. Besides, the Potency result in assay [8], in assay [9], in assay [10], in assay [11], in assay [12] and in [13] was “inactive” throughout. The Potency result in assay [14], in assay [15], in assay [16], in assay [17], in assay [19] and in assay [20] was “inactive” throughout. Besides, the molecule was called inactive in assay [3].
On to `CC(C)(c1cc(Br)c(OCC(Br)CBr)c(Br)c1)c1cc(Br)c(OCC(Br)CBr)c(Br)c1` (stereo not given), for which the Potency entry in [1], in assay [2], in assay [4], in assay [5], in [6] and in [7] was “inactive” each time. The Potency entry in assay [8], in assay [9], in [10], in assay [11], in assay [12] and in [13] was “inactive” each time. Moreover, the Potency entry in assay [14], in assay [15], in [16], in [17], in assay [18] and in assay [19] was “inactive” throughout. Further, in assay [20], the Potency result is “inactive”. Besides, the molecule was classed as inactive in assay [3].
Take `O=[N+]([O-])c1cccc(C(F)(F)F)c1`: the Potency entry in assay [1], in [2], in [4], in assay [5], in assay [6] and in [7] was “inactive” in each case. Moreover, the Potency entry in [8], in assay [9], in assay [10], in [11], in assay [12] and in [13] was “inactive” in each case. Besides, the Potency result in assay [14], in [16], in [17], in assay [18], in assay [19] and in assay [20] was “inactive” each time. Further, the molecule was classed as inactive in [3].
